The list is not random: actives were taken first. Their share in the collection is about 6.7%.
T cruzi growth – inhibitors of T. cruzi proliferation; T. cruzi beta-gal in NIH3T3, GalScreen luminescence, 90 h; inhibition, % at 8.34 µM; 77,000 tested, 5.9% active;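 active = mean inhibition above about 93%, with at least 55% of replicates each passing it, limit read from the data, passing the limit was not always enough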
Pf Dd2 inh – P. falciparum Dd2 growth inhibition; SYBR Green, 72 h; active compounds read low; activity change, % at 10 µM; 94,000 tested, 2.3% active; in the data active = activity change below about -80%
C diff HTS – blocks growth of Clostridium difficile; growth activity, negative = inhibition, % at 16 µg/mL (by protocol); AID 1259249; Clostridium difficile clinical isolate growth, OD600, 24 h; active compounds read low; 86,000 tested, 0.25% active;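 active = mean growth activity at or below -80% and every replicate also at or below -80%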
Of the large screens only hits and unclear results are named; the others gave an inactive call.

Cc1ccc(S(=O)(=O)Nc2ccc3c(c2)CC(=O)N([C@H](C)CO)C[C@H](C)[C@@H](CN(C)Cc2ccncc2)O3)cc1	none
COc1ccc2c3c([nH]c2c1)[C@H](CO)N(C(=O)Cc1ccccc1)CC31CN(C(=O)Cc2ccccc2)C1	Pf Dd2 inh -83 (no result: T cruzi growth)
O=C(C1CC1)N1CCCCN2[C@H](CO)[C@@H](c3ccc(-c4cccc(F)c4)cc3)[C@@H]2C1	none
COc1ccc(-c2cnc3c(c2)C(=O)N([C@@H](C)CO)C[C@H](C)[C@H](CN(C)S(=O)(=O)c2ccc(OC)cc2)O3)cc1	Pf Dd2 inh -82.7 (no result: C diff HTS)
O=C([C@H]1[C@H](CO)[C@H]2Cn3c(ccc(C4=CCCCC4)c3=O)[C@H]2N1Cc1nccs1)N1CCOCC1	none
C/C=C/c1ccc([C@@H]2[C@@H](CO)N(c3nc(CC)cs3)[C@H]2C#N)cc1	none
C[C@H]1CN([C@@H](C)CO)C(=O)c2cc(NC(=O)Nc3ccc4c(c3)OCO4)ccc2O[C@H]1CN(C)C(=O)NC1CCCCC1	none
O=C(c1ccc(F)cc1)N1CC(=O)N2[C@@H](CO)[C@H](c3ccc(-c4cccnc4)cc3)[C@@H]2C1	none (no result: T cruzi growth)
CO[C@@H]1CN(C)C(=O)c2cc(NC(=O)c3cnccn3)ccc2OC[C@H](C)N(CC2CC2)C[C@H]1C	none (no result: T cruzi growth)
C[C@@H]1CCCCO[C@@H](CN(C)Cc2ccc(C(F)(F)F)cc2)[C@H](C)CN([C@H](C)CO)C(=O)c2cc(NC(=O)Nc3ccc(C(F)(F)F)cc3)ccc2O1	none
CCCC#Cc1ccc2c(c1)O[C@@H](CN(C)Cc1cncnc1)[C@@H](C)CN([C@@H](C)CO)S2(=O)=O	none
COCC(=O)Nc1ccc2c(c1)C(=O)N(C)C[C@@H](OC)[C@@H](C)CN(Cc1cccc(F)c1)[C@H](C)CO2	none (no result: C diff HTS)
CCc1csc(N2[C@H](C#N)[C@H](c3ccccc3-c3ccc(F)cc3)[C@H]2CO)n1	Pf Dd2 inh -92.6 (no result: T cruzi growth)
COCC(=O)Nc1ccc2c(c1)OC[C@H](C)N(CC1CC1)C[C@@H](C)[C@@H](OC)CN(C)C2=O	none (no result: C diff HTS)
O=C(Nc1ccc2c(c1)[C@H]1C[C@H](CC(=O)N3CCCCC3)O[C@H](CO)[C@H]1O2)C1CCC1	none (no result: C diff HTS)
C[C@@H]1CCCCO[C@H](CN(C)S(=O)(=O)c2ccccc2)[C@@H](C)CN([C@H](C)CO)C(=O)c2cc(NC(=O)Nc3cccc4ccccc34)ccc2O1	none
COc1ccc(NC(=O)N(C)C[C@H]2OCc3ccccc3-c3c(n(C)c4ccccc34)C(=O)N([C@H](C)CO)C[C@H]2C)c(OC)c1	none
O=C(C[C@H]1C[C@H]2c3cc(NC(=O)c4ccc5c(c4)OCO5)ccc3O[C@H]2[C@H](CO)O1)NCc1ccc(Cl)cc1	none
C[C@H]1CN([C@@H](C)CO)C(=O)Cc2cc(NC(=O)c3ccncc3)ccc2O[C@@H]1CN(C)Cc1ccc(Oc2ccccc2)cc1	none
O=S(=O)(Cc1ccccc1)N1CCCCN2[C@H](CO)[C@@H](c3ccc(C#Cc4ccccc4)cc3)[C@@H]2C1	none
COCC(=O)Nc1ccc2c(c1)OC[C@@H](C)N(Cc1cc(F)ccc1F)C[C@@H](C)[C@H](OC)CN(C)C2=O	none (no result: C diff HTS)
COc1ccccc1-c1ccc2c(c1)O[C@H](CN(C)C(=O)c1ccccc1)[C@H](C)CN([C@H](C)CO)S2(=O)=O	none
CCCN(C)C[C@H]1OCCCC[C@@H](C)Oc2ccc(NS(=O)(=O)c3cccs3)cc2C(=O)N([C@H](C)CO)C[C@@H]1C	Pf Dd2 inh -86 (no result: T cruzi growth)
COCC(=O)N1[C@H](C(=O)Nc2ccccc2)[C@@H](CO)[C@@H]2Cn3c(ccc(-c4ccc(F)cc4)c3=O)[C@@H]21	none
O=C(C[C@@H]1CC[C@@H]2[C@H](COC[C@H](O)CN2Cc2cccc(C(F)(F)F)c2)O1)NCc1ccncc1	none (no result: C diff HTS)
CC(C)NC(=O)N1[C@H](C#N)[C@@H](c2ccccc2-c2ccc(F)cc2)[C@@H]1CO	none (no result: T cruzi growth)
C[C@@H]1CCCCO[C@H](CN(C)C(=O)Nc2ccc(F)cc2)[C@H](C)CN([C@H](C)CO)C(=O)c2cc(NS(C)(=O)=O)ccc2O1	none
COc1ccc2c3c(n(C)c2c1)[C@H](CO)N(C(=O)Cc1ccccc1)CC31CN(C(=O)Cc2ccccc2)C1	Pf Dd2 inh -83 (no result: T cruzi growth)
CS(=O)(=O)N1C[C@H](O)COC[C@@H]2O[C@@H](CC(=O)NCc3ccc(-c4ccccc4)cc3)CC[C@H]21	none
C[C@@H]1CN([C@H](C)CO)C(=O)c2cccc(NS(=O)(=O)c3ccc(F)cc3)c2O[C@@H]1CN(C)Cc1ccc(C(=O)Nc2ccccc2N)cc1	Pf Dd2 inh -86.4
C[C@@H]1CN([C@@H](C)CO)C(=O)c2cc(-c3ccc(C#N)cc3)cnc2O[C@H]1CN(C)C(=O)CC1CC1	none
CCc1cnc(N2[C@H](CO)[C@@H](c3ccccc3)[C@@H]2C#N)s1	none
NCC[C@H]1CC[C@H](NS(=O)(=O)Cc2ccccc2)[C@@H](CO)O1	none (no result: C diff HTS)
CCCN(C)C[C@@H]1Oc2ncc(C#Cc3ccc(OC)cc3)cc2C(=O)N([C@H](C)CO)C[C@@H]1C	Pf Dd2 inh -80.9 (no result: T cruzi growth)
N#C[C@@H]1[C@@H](c2ccc(C#Cc3ccc(F)cc3)cc2)[C@H](CO)N1C(=O)C1CCCC1	Pf Dd2 inh -86
C[C@@H]1CN([C@@H](C)CO)C(=O)Cc2cc(NS(=O)(=O)c3ccccc3)ccc2O[C@H]1CN(C)Cc1ccc(C(F)(F)F)cc1	none (no result: T cruzi growth)
COc1ccc(NC(=O)N(C)C[C@H]2OCc3ccccc3-c3c(n(C)c4ccccc34)C(=O)N([C@@H](C)CO)C[C@H]2C)c(OC)c1	Pf Dd2 inh -88.9
C[C@H]1CN([C@@H](C)CO)S(=O)(=O)c2ccc(C#Cc3cccnc3)cc2O[C@H]1CN(C)CC1CC1	none (no result: C diff HTS)
COc1ccc(-c2ccccc2[C@H]2[C@@H](C#N)N(C(=O)NC3CCCC3)[C@H]2CO)cc1	Pf Dd2 inh -93.9 (no result: T cruzi growth)
Cc1ccc(S(=O)(=O)N(C)C[C@@H]2OCCCC[C@@H](C)Oc3ccc(NS(=O)(=O)c4ccc(F)cc4)cc3C(=O)N([C@H](C)CO)C[C@@H]2C)cc1	none
COc1ccc(CN(C)C[C@H]2OCCCC[C@H](C)Oc3ccc(NC(=O)Nc4ccc(C(F)(F)F)cc4)cc3C(=O)N([C@@H](C)CO)C[C@@H]2C)cc1	none
COc1cccc(NC(=O)N(C)C[C@@H]2Oc3cc(C#Cc4ccccc4)ccc3S(=O)(=O)N([C@@H](C)CO)C[C@@H]2C)c1	T cruzi growth inconclusive, Pf Dd2 inh -91
C[C@@H]1CN([C@@H](C)CO)C(=O)c2cc(NC(=O)Nc3ccc(F)cc3)ccc2O[C@@H](C)CCCCO[C@@H]1CN(C)C(=O)Nc1ccc2c(c1)OCO2	Pf Dd2 inh -89 (no result: T cruzi growth)
C[C@H](CO)N1C[C@H](C)[C@@H](CN(C)S(=O)(=O)c2ccc(F)cc2)Oc2ccc(NC(=O)C3CC3)cc2CC1=O	none
C[C@H]1CN([C@@H](C)CO)C(=O)c2cc(C#Cc3ccccc3)cnc2O[C@@H]1CN(C)C(=O)C1CC1	none
CCC(=O)N1CC2(C1)CN(Cc1cccc(Cl)c1)[C@H](CO)c1c2c2ccc(OC)cc2n1C	Pf Dd2 inh -92.1 (no result: T cruzi growth)
CCCN1C[C@H](C)[C@@H](OC)CN(C)C(=O)c2cc(NC(=O)Nc3cccc(OC)c3)ccc2OC[C@H]1C	none (no result: Pf Dd2 inh, C diff HTS)
COc1ccc2c3c(n(C)c2c1)[C@@H](CO)N(CC1CC1)CC31CN(C(=O)c2ccc3c(c2)OCO3)C1	none (no result: T cruzi growth)
C[C@@H]1CN([C@H](C)CO)C(=O)c2cc(NS(=O)(=O)c3ccccc3)ccc2O[C@@H](C)CCCCO[C@@H]1CN(C)C(=O)NC1CCCCC1	none

High-throughput results deposited in PubChem by Broad Institute.
